DRD3 agonist = D3 dopamine receptor (human) agonism. D3R DiscoveRx beta-arrestin cells, luminescence, 90 min. max activation, %. 0.58% of 410,000 active. AID 652048; in the data active means max activation above about 30%
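Cells at 1500/well, incubated overnight, then treated with pinned compounds (dopamine as control) for 90 min at 37 degrees C. DiscoveRx reagent added for 30 - 60 minutes at room temperature; luminescence read.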
D1 antag = blocks dopamine activation of the human D1 receptor; HEK293 TREx D1 cells, calcium flux, dopamine EC80; active compounds read low; AID 504652; P21728; activity change, negative = inhibition, % at 10 µM; 3.2% of 360,000 active; in the data active means activity change below about -30%
Target sequence (P21728 whole entry, looked up): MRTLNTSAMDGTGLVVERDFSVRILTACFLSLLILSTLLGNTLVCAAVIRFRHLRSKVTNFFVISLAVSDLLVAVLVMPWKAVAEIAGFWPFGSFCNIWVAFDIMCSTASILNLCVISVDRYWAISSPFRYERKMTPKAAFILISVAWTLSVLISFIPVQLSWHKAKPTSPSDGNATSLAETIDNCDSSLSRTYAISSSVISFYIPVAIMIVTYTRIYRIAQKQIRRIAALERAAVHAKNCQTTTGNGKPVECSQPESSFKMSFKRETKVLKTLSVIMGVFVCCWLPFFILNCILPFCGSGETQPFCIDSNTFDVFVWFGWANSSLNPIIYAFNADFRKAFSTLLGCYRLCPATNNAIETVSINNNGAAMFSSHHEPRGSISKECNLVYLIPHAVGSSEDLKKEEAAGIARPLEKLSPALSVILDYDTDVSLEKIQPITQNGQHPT
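HEK293 T-REx cells expressing inducible, force-coupled D1 receptor; no-wash Ca dye, 30–90 min RT. Cmpd → 180 s read at 1 Hz → EC80 DA → 180 s read.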
DRD3 antagonist = antagonists of human D3 dopamine receptor; 2.5% of 360,000 active; max response, negative = inhibition, %; D3R cells, DiscoveRx beta-arrestin luminescence, antagonist mode; active compounds read low; P35462; in the data active means max response below about -50%; inconclusive means no clear call, values can overlap the other calls
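Cells plated overnight at 1500 cells/well, then exposed to library compounds with dopamine controls for 90 minutes at 37 degrees C. DiscoveRx reagent added for 30–60 minutes at room temperature; luminescence read, quantitative HTS format.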
D1 PAM = human D1 dopamine receptor positive modulation | P21728 | HEK293 TREx D1 cells, calcium flux, dopamine EC20 potentiation | potentiation, % at 10 µM | 0.036% of 360,000 active | AID 504651; in the data active means potentiation above about 30%
D1 ag = agonists of human D1 dopamine receptor. P21728. HEK293 T-REx D1 cells, calcium flux, agonist mode. activation, % at 2 µM. 1% of 360,000 active; in the data active means activation above about 30%
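Inducible HEK293 T-REx D1 cells, force-coupled to calcium signalling, were plated at 4000 cells/well with tetracycline and held overnight at 30 C. After no-wash calcium dye loading, compound-evoked calcium rise over 180 s flagged agonists.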
Large screens that a line does not name were inactive; ! = not confirmed by another sample. Hits are enriched below; roughly 6.1% of the tested compounds scored in any of these assays.

Cc1ccccc1C(=O)Nc1c(C(=O)N(CCN(C)C)Cc2ccco2)oc2ccccc12	none
O=C(CSc1nnc(C2CC2)n1C1CC1)c1cccs1	none (no result: D1 antag, D1 PAM, D1 ag)
O=C(Nc1ccc(Cl)cn1)c1cccc(S(=O)(=O)N2CCCC2)c1	none
COc1ccc2nc3n(c(=O)c2c1)-c1cc2ccccc2cc1C(=O)NC3Cc1ccc(O)cc1 (stereo unspecified)	none (no result: D1 antag, D1 PAM, D1 ag)
Cc1ccc2c(c1)nnn2C1CCN(CC(=O)N(c2ccccc2)c2ccccc2)CC1	none
Cc1cc(C)cc(N2CCCC2=O)c1	none
COc1ccc(NS(=O)(=O)c2cccc(NC(=O)COc3ccc(OC)cc3)c2)cc1	D1 antag -33
CC1CCN(C2CCN(S(=O)(=O)c3ccc(F)cc3)CC2)CC1	D1 antag -32.6
CCc1ccc(CNC(=O)c2cc3n(n2)CCCN(Cc2ccccc2)C3=O)cc1	D1 antag -47, D1 ag 66 (no result: DRD3 antagonist)
O=C(C[n+]1ccccc1)Nc1cc(C(F)(F)F)ccc1Cl	DRD3 antagonist -58.1
COCCCNC(=O)CCc1c(C)nc2cc(-c3ccc(Cl)cc3)nn2c1C	D1 antag -54.0 (no result: DRD3 antagonist)
CCCCSc1nnc2c(n1)OC(C)N(C(C)=O)c1ccccc1-2 (stereo unspecified)	none (no result: DRD3 antagonist)
O=c1c(N2CCCCC2)csc2ccc(F)cc12	D1 antag -75 (no result: DRD3 antagonist)
Cc1cc2ncn(S(=O)(=O)N3CCCCC3)c2cc1C	D1 antag -32.7
COc1ccc(C(CNC(=O)COc2ccc(Br)cc2F)N2CCCC2)cc1 (stereo unspecified)	DRD3 antagonist -76
CCOc1ccc(N/C(C)=C\C(=O)c2ccc3c(c2)OCCO3)cc1	none
Cc1ccccc1C(=O)N1CCN(CCc2ccccn2)CC1	none (no result: DRD3 antagonist)
CCCCSc1nnc2c(n1)[nH]c1ccccc12	none
CCCCN(C)C(=O)C1CCN(Cc2ccc(OCc3ccccc3)cc2)CC1	DRD3 antagonist -67.9
O=C(NC(c1ccccc1)c1ccc2ccccc2n1)C1CCN(Cc2cccc(C(F)(F)F)c2)CC1 (stereo unspecified)	DRD3 antagonist -63 (no result: D1 antag, D1 PAM, D1 ag)
Cc1ccc(C)c(NC(=O)CCCn2nc(C)c3sc4ccccc4c3c2=O)c1	none (no result: DRD3 antagonist)
CC1CCN(S(=O)(=O)c2ccc3c(c2)C(=NO)c2cc(S(=O)(=O)N4CCC(C)CC4)ccc2-3)CC1	DRD3 agonist 55.4
COc1cc(C=O)ccc1OCCOc1ccccc1[N+](=O)[O-]	D1 antag -37, DRD3 antagonist -62
O=C1c2cccc(O)c2C(=O)c2c(O)cccc21	none (no result: DRD3 antagonist)
CN1CCN(c2ccc(NC(=O)CSc3nnnn3-c3ccccc3F)cc2)CC1	D1 antag -45.6
O=C(NNC(=S)NC(=O)c1sc2ccccc2c1Cl)c1ccc(Cl)cc1	D1 antag -38, D1 ag 141
O=C(CSc1nn(-c2ccccc2)c(=S)s1)Nn1cnnc1	DRD3 antagonist -85
Cc1ccc(NC(=O)CSC2=NN3CCCC(=O)N=C3S2)c(C)c1	none
Cc1cc(C)cc(OC(=O)CS(=O)c2ccc(C(F)(F)F)cc2[N+](=O)[O-])c1 (stereo unspecified)	DRD3 antagonist -73.3
COc1ccccc1N1CCN(C2CCCN(C(=O)CN3CCCC3=O)C2)CC1 (stereo unspecified)	D1 antag -32
C=CCN1C2CCCC1CC(NC(=O)Nc1cc(C)cc(C)c1)C2 (stereo unspecified)	none
CCOc1ccccc1NC(=O)C(=O)/C=C(\O)c1cc(OC)ccc1OC	DRD3 antagonist -52.8
COc1ccc(NC(=O)c2cc(S(=O)(=O)N3CCCCC3)ccc2C)cc1S(=O)(=O)N1CCOCC1	DRD3 antagonist -52 (no result: D1 antag, D1 PAM, D1 ag)
COc1ccc(CCNCC(=O)Nc2ccc(C)c(S(=O)(=O)N(C)C)c2)cc1	DRD3 antagonist -52
O=C(Nc1ccccc1)OC(CN1CCCCC1)C(F)(F)F (stereo unspecified)	none
COc1cc(CN2CCc3c([nH]c4ccccc34)C2)cc(OC)c1	DRD3 antagonist -68
Cc1ccc(NC(=O)c2cc(S(=O)(=O)N3CCOCC3)cs2)cc1	none
CCOc1ccc(NC(=O)CNS(=O)(=O)c2ccc(Br)s2)cc1	none (no result: DRD3 antagonist)
O=C(O)c1ccc(N/N=C/C2=C(N3CCOCC3)C(=C\c3ccccc3)/CC2)cc1	D1 ag 82.6
COc1cc(OC)c2c(OC)cccc2n1	D1 antag -82.3
CC(=O)c1ccc(NC(=O)c2cccc(NC(=O)N3CCSc4ncccc43)c2)cc1	none (no result: DRD3 antagonist)
Cc1c(C(=O)NCc2ccc(F)cc2)sc(=O)n1Cc1ccc(Cl)c(Cl)c1	DRD3 antagonist -74 (no result: D1 antag, D1 PAM, D1 ag)
COc1ccccc1CNC(=O)c1cc2c(-c3ccc(Cl)cc3)nn(C)c2s1	none (no result: DRD3 antagonist)
O=C(Cn1ncc(Cl)c(Cl)c1=O)NC1CCCCC1	D1 antag -37
CC(C)c1ccc(NC(=O)C2CCCN(S(=O)(=O)c3ccc(Br)s3)C2)cc1 (stereo unspecified)	none (no result: DRD3 antagonist)
CCSc1ncc(Cl)c(C(=O)Nc2ccc(S(=O)(=O)N3CCC(C)CC3)cc2)n1	none (no result: DRD3 antagonist)
CC(C)CN(C(=O)COc1ccc(-c2nnco2)cc1)C1CCS(=O)(=O)C1 (stereo unspecified)	D1 antag -47
COC(=O)c1scc(-c2ccc(C)cc2)c1S(=O)(=O)N1CCN(c2ccccc2F)CC1	none (no result: DRD3 antagonist)
COCCNC(=O)c1cc(OC)c(OC)cc1[N+](=O)[O-]	none
CC(OC(=O)C(C)N1C(=O)C2C3C=CC(C4CC34)C2C1=O)C(=O)c1ccccc1 (stereo unspecified)	D1 antag -38
Cc1cc(Nc2cccc(Br)c2)n2c(nc3ccccc32)c1C#N	none (no result: DRD3 antagonist)
COc1ccc(-c2cc(C(F)F)n3ncc(C(=O)Nc4c(C)n(C)n(-c5ccccc5)c4=O)c3n2)cc1	none
Cc1ccc(S(=O)(=O)N(C)Cc2nc(-c3ccc(Br)cc3)no2)cc1	D1 antag -35.6
COc1ccc(CCNC(=O)c2cc(-c3ccccc3O)n[nH]2)cc1OC	D1 antag -33
COc1cccc(NC(=O)CC2Oc3ccccc3NC2=O)c1 (stereo unspecified)	none
CC(C)(C)NC(=O)c1cc(-c2ccccc2)n[nH]1	D1 antag -32
Cc1cc(C)cc(Nc2c3c(nc4ncnn24)CCC3)c1	none
Cc1cc(OCCn2cc(C(=O)c3cccs3)c3ccccc32)ccc1Cl	none (no result: DRD3 antagonist)
N#Cc1ccc(C[C@H](C(=O)O)N2C(=O)c3ccc(C(=O)O)cc3C2=O)cc1	none (no result: DRD3 agonist, DRD3 antagonist)
Cc1ccccc1Cn1c(C)c(C(=O)NCc2cccc(Cl)c2)sc1=O	DRD3 antagonist -53 (no result: D1 antag, D1 PAM, D1 ag)
